Source: PubChem BioAssay
SMN2 splice enh: increases expression of the SMN2 splice variant | HEK293 SMN2-luciferase splicing reporter, luminescence, 30-36 h | hit rate 2.8% among 210,000 | Potency, µM (doses to about 46.1 µM), without a hit: top-dose activity change, positive = activation, usual class: activators; further: % of control where 0% means no effect; nearly all actives have a fitted effect of over 55% in size
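HEK293 cells carry an SMN2 […]–luciferase reporter in which exon 7 inclusion puts luciferase in frame. Cells were plated 10-12 h before compound addition, then incubated 30-36 h at 37C. ONE-Glo luminescence was read; sodium butyrate at 4.5 mM final served as control.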
FLuc counter: counter-screen for miR-21 project: firefly luciferase inhibitors or activators; purified FLuc, Km substrates, luminescence inhibition; Potency, µM (top dose mostly 57.5 µM), without a hit: at the top dose activity change, negative = inhibition, actives largely listed as inhibitors; hit rate 6.9% among 360,000;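 further: plate controls were vehicle for no effect and reference inhibitor for full effect; nearly all actives have a fitted effect of over 55% in size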
Target sequence (P08659 whole entry, looked up): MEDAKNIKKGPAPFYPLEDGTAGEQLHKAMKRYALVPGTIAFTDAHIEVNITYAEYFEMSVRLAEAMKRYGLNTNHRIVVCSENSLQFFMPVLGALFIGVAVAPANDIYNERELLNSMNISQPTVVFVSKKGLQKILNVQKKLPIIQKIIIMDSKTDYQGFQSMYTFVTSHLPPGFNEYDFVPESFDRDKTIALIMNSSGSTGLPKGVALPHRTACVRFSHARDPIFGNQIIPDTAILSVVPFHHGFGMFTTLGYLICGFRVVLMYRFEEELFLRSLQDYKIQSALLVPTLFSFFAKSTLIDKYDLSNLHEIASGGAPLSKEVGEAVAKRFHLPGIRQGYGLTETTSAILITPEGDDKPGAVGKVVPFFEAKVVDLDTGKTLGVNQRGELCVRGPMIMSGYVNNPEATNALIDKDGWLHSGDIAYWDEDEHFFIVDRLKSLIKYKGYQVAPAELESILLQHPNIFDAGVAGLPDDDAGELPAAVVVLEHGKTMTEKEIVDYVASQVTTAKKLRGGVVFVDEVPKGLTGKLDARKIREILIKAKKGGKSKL
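Biochemical qHTS of compounds, final roughly 60 µM downward over six points, against 10 nM purified firefly luciferase using Km concentrations of substrates (10 uM D-luciferin, 10 uM ATP) in Tris acetate pH 7.5 buffer; luminescence output.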
ELG1 genotox: induces genotoxicity in HEK293T cells with luciferase-tagged ELG1 | HEK293T ELG1-luciferase reporter, luminescence, 16 h | AID 504466 | Potency, µM (doses to about 46 µM), without a hit: at the top dose activity change, positive = activation, usual class: activators | hit rate 1.3% among 330,000; further: % of control where 0% means no effect; nearly all actives have a fitted effect of over 60% in size
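HEK293T cells expressing luciferase-tagged ELG1 were exposed to compound or DMSO vehicle for 16 hr at 37 °C and 5% CO2. Luciferase activity was then measured with ONE-Glo after 30 min at room temperature.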
Rab9 prom act: Rab9 promoter activation | AID 485297 | Huh7 Rab9 promoter-luciferase reporter, luminescence, 24 h | hit rate 2.8% among 320,000 | Potency, µM (highest dose often 9.22 µM), for inactives: at the top dose activation, negative = inhibition, hits mostly activators; further: % of control where 0% means no effect; nearly all actives have a fitted effect of over 60% in size
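Cells were plated at 1500 per well in reduced-serum medium with 10% FBS and left 2 h. Compound in DMSO was then added for 24 h at 37 °C. Reporter signal was read by luminescence after 10 min with luciferase detection reagent.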
Luc counter: counter-screen: inhibitors of Kinase-Glo firefly luciferase. Q27757. hit rate 0.28% among 200,000. Potency, µM (doses to about 38.3 µM), for the others: at the top dose activity change, negative = inhibition, most hits filed as inhibitors. Kinase-Glo luciferase, ATP luminescence, 8 min; further: on the % scale 0 is the no-effect control and ±100 the full control effect; nearly all actives have a fitted effect of over 60% in size
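Substrate mix (final 50 mM imidazole pH 7.2, 50 mM KCl, 7 mM MgCl2, 10 uM ATP, 0.01% Tween 20, 0.05% BSA) plus pin-tool compound, then Kinase-Glo detection mix; 8 min ambient, luminescence read.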
NPC1 prom act: activators of NPC1 promoter | Huh7 NPC1 promoter luciferase reporter, 24 h | Potency, µM (doses to about 9.22 µM), without a hit: at the top dose activation, most hits filed as activators | hit rate 2.4% among 320,000; further: % of control where 0% means no effect; nearly all actives have a fitted effect of over 60% in size
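Cells: Huh7 expressing luciferase under the NPC1 promoter, 1500/well. Seeded 2 h, compound added, incubated 24 h at 37 °C. Luciferase reagent, 10 min ambient, then luminescence.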
An asterisk follows results filed as active; [ ] = remark or other dose. Only some compounds are listed: those with a hit (about 7.4% of all), similar ones and a draw of the others. The call rests on the fitted dose curve; in most records, active means well fitted curve in the direction sought with a large enough effect; inconclusive means small, poorly fitted or top-dose-only effect, or another doubt; inactive means no such curve, though single readings can be large; an effect the other way counts as inactive or inconclusive. Potency means the concentration at half of the fitted maximal effect.

Results for Cc1nnsc1C(=O)N/N=C/c1c(F)cccc1Cl ?
SMN2 splice enh: 2%; FLuc counter: -1%; ELG1 genotox: 1%; Rab9 prom act: 12%; Luc counter: -4%; NPC1 prom act: 2%

What do the screens show for `COc1ccc(NC(C)=O)cc1S(=O)(=O)Nc1ccccc1C(=O)NCCc1ccccc1`?
FLuc counter: 17µM*; ELG1 genotox: inconclusive; Rab9 prom act: 2µM*; NPC1 prom act: 2.2µM*

Results for c1ccc(COc2ccc(OCCCN3CCCCC3)cc2)cc1 ?
SMN2 splice enh: inconclusive; FLuc counter: 13µM*; ELG1 genotox: 7.9µM*; Rab9 prom act: 3.2µM*; Luc counter: -5%; NPC1 prom act: inconclusive

What do the screens show for `Cc1ccc(N2C(=O)c3ccccc3C2C(=O)c2cc(C)ccc2O)cc1` (configuration not stated)?
SMN2 splice enh: 13µM*; FLuc counter: inconclusive; ELG1 genotox: -1%; Rab9 prom act: 21%; Luc counter: 1%; NPC1 prom act: 23%

Results for O=S(=O)(Nc1cccc(-c2ccc(N3CCCCC3)nn2)c1)c1cccs1 ?
FLuc counter: 0.95µM*

What do the screens show for `CCN(CC)CCCn1c(-c2ccccc2)nc2c(NCCOC)nc(C)nc21`?
SMN2 splice enh: -1%; Luc counter: -2%

Results for Cc1ccc(/C=c2\sc3nc(-c4ccco4)nn3c2=O)o1 ?
SMN2 splice enh: 14%; FLuc counter: inconclusive; ELG1 genotox: -5%; Rab9 prom act: -1%; Luc counter: -8%; NPC1 prom act: 5%

How did COC(=O)CSc1nc2ccc(N)cc2s1 do in these assays?
SMN2 splice enh: 1%; FLuc counter: 27µM*; ELG1 genotox: -2%; Rab9 prom act: -2%; Luc counter: -3%; NPC1 prom act: 0%

What do the screens show for `CCN1CCN(C(=O)Nc2ccc(Cc3ccc(NC(=O)N4CCN(CC)CC4)cc3)cc2)CC1`?
SMN2 splice enh: 7%; FLuc counter: 13µM*; ELG1 genotox: -5%; Rab9 prom act: 11%; Luc counter: -5%; NPC1 prom act: 1%

What do the screens show for `COc1ccc(NC(=O)CSc2nnnn2C)cc1`?
FLuc counter: 1%; ELG1 genotox: 0%; Rab9 prom act: -4%; Luc counter: -4%; NPC1 prom act: -1%

Results for O=C(NCc1ccccc1)c1ccc(CSc2ccccc2)o1 ?
SMN2 splice enh: -11%; FLuc counter: inconclusive; ELG1 genotox: -4%; Rab9 prom act: -7%; Luc counter: 0%; NPC1 prom act: -1%

Results for COc1ccc(C)cc1NC(=O)CCc1c(C)nn(-c2ccc(N3CCCCC3)nn2)c1C ?
FLuc counter: 12µM*; ELG1 genotox: 4%; Rab9 prom act: inconclusive; NPC1 prom act: inconclusive

How did O=C(CSc1nnc(NC(=O)c2ccc3c(c2)OCO3)s1)NCc1ccco1 do in these assays?
SMN2 splice enh: 4µM*; FLuc counter: 0.76µM*; ELG1 genotox: inconclusive; Rab9 prom act: 0.71µM*; Luc counter: -11%; NPC1 prom act: 1.1µM*

What do the screens show for `COC(=O)CSc1nc2cc3c(cc2cc1C#N)OCO3`?
SMN2 splice enh: 10µM*; FLuc counter: -6%; ELG1 genotox: inconclusive; Rab9 prom act: 0.79µM*; Luc counter: 2%; NPC1 prom act: 0.89µM*

How did CCn1ncc(/C=N/NC(=O)c2cc(Cl)ccc2OC)c1C do in these assays?
SMN2 splice enh: 10%; FLuc counter: inconclusive; ELG1 genotox: 1%; Rab9 prom act: 0%; Luc counter: 0%; NPC1 prom act: -2%

What do the screens show for `CC(=O)Nc1nc2cc(N)ccc2s1`?
FLuc counter: 0%; ELG1 genotox: 6%; Rab9 prom act: 15%; NPC1 prom act: 11%

What do the screens show for `Clc1ccccc1CN1CCN(/N=C/C=C/c2ccco2)CC1`?
FLuc counter: 24µM*; ELG1 genotox: 7%; Rab9 prom act: inconclusive; NPC1 prom act: 27%

How did Cc1cc(N2CCOCC2)nc2ccc(NC(=O)CCC(=O)N3CCC(C)CC3)cc12 do in these assays?
FLuc counter: 12µM*; ELG1 genotox: 7%; Rab9 prom act: 4.5µM*; NPC1 prom act: inconclusive

What do the screens show for `Cc1ccc(C2=NN(S(C)(=O)=O)C(c3cccs3)C2)cc1` (configuration not stated)?
SMN2 splice enh: 11µM*; FLuc counter: 19µM*; ELG1 genotox: inconclusive; Rab9 prom act: 3.5µM*; Luc counter: -18%; NPC1 prom act: 1.8µM*

What do the screens show for `COc1ccc2cc(-c3nnc(Nc4ccccc4)s3)c(=O)oc2c1`?
FLuc counter: 2%

Results for COC(=O)c1sc(NC(=O)c2ccc([N+](=O)[O-])o2)c(C#N)c1C ?
FLuc counter: 27µM*; ELG1 genotox: -8%; Rab9 prom act: -9%; NPC1 prom act: -1%

How did CSc1nnc(NC(=O)c2ccc3c(c2)OCO3)s1 do in these assays?
FLuc counter: 0.48µM*; ELG1 genotox: 0.26µM*; Rab9 prom act: 0.11µM*; NPC1 prom act: 0.22µM*

What do the screens show for `Cc1cc(C)cc(NC(=O)COC(=O)CC2CCCC2)c1`?
ELG1 genotox: -1%; Rab9 prom act: -1%; NPC1 prom act: 1%

How did CCOC(=O)c1ccc(NC(=O)N2CCc3ccccc3C2)cc1 do in these assays?
FLuc counter: inconclusive; ELG1 genotox: 13%; Rab9 prom act: 18%; NPC1 prom act: -1%

What do the screens show for `COc1cc(SC)ccc1C(=O)Nc1cccc(C2OCCCO2)c1`?
FLuc counter: 17µM*; ELG1 genotox: 3%; Rab9 prom act: 1.4µM*; NPC1 prom act: 3.5µM*

Results for CC(C)N1C(=O)C(=O)N(CC(=O)N2c3ccccc3NC(=O)CC2C)C1=O (configuration not stated) ?
FLuc counter: 1%; ELG1 genotox: -3%; Rab9 prom act: 1%; NPC1 prom act: -1%

What do the screens show for `CCn1c(CNC(=O)c2ccc(OC)cc2)nnc1SCC(=O)Nc1ccccc1`?
SMN2 splice enh: -2%; FLuc counter: -11%
